One may read the AC50 as the concentration giving half of the maximal activity seen.

Molecules are shown by their SMILES. Results filed as inconclusive are left out. Calls of active or inactive are those of the source. Rule for the calls: active = hit-call score of the fitted dose curve at least 0.9, where 1 is the maximum; inconclusive = response in the unintended direction; inactive = score below 0.9.

Read-out in the experiment: HMG-CoA synthase (HMGCS2), HMGCS2 (gene 3158)
As to the kind of experiment: CLD_HMGCS2_48hr: CellzDirect (CLD) Gene Expression Assay for HMG-CoA synthase (HMGCS2) at 48 hours (AID 2283711). The protocol: CLD_48hr is a cell-based, multiplexed-readout assay that uses hepatocyte, a human liver primary cell, with measurements taken at 48 hours after chemical dosing in a 96-well plate.CLD_HMGCS2_48hr is one of 16 assay component(s) measured or calculated from the CLD_48hr assay. It is designed to make measurements of mRNA induction, a form of inducible reporter, as detected with chemiluminescence signals by Quantitative Nuclease Protection Assay (qNPA) technology.Data from the assay component CLD_HMGCS2_48hr was analyzed at the endpoint, CLD_HMGCS2_48hr, in the positive analysis fitting direction relative to DMSO as the negative control and baseline of activity. Using a type of inducible reporter, gain-of-signal activity can be used to understand changes in the reporter gene as they relate to the gene HMGCS2. Furthermore, this assay endpoint can be referred to as a primary readout. To generalize the intended target to other relatable targets, this assay endpoint is annotated to the lyase intended target family, where subfamily is HMG-CoA synthase.
Human hepatocyte cultures were treated daily for two consecutive days with fresh dosing solutions containing appropriate concentrations of the 320 ToxCast chemicals (chemical identities were blinded to CellzDirect and other ToxCast collaborators), vehicle control (0.2% DMSO), and positive control inducers as summarized in Table 1. Due to the large number of treatment groups and chemicals examined, the ToxCast chemicals were divided into two groups (spanning two independent cultures of hepatocytes from separate donor preparations (Hu778: ToxCast plates 1 and 2; Hu776: ToxCast plates 3 and 4). Each preparation of human hepatocyte cultures was treated with respective vehicle control, medium only control, set of six positive controls/reference chemicals for the five hepatic receptor pathways, and a subset of eight of the ToxCast chemicals (indoxacarb, pyrithiobac-sodium, norflurazon, cyhalofop-butyl, methomyl, thiram, acetochlor, and propiconazole). These replicate data, coupled with internal replicates designed within the blinded ToxCast chemical library, provided additional data to evaluate interindividual differences between hepatocyte preparations and their potential impact on chemical profiles.Cell morphology and integrity were evaluated using phase-contrast microscopy as an indicator of hepatocyte cell health (Tyson & Green, 1987). Cultures for each treatment group (i.e., media, vehicle [0.2% DMSO], positive control inducers [multiple concentrations], and the ToxCast chemicals [multiple concentrations]) were observed and cell morphology was assessed relative to vehicle control cultures at each harvest time point (0, 6, 24, or 48 h). […] Images were evaluated at the conclusion of the study to assess changes in cell integrity and account for the effects of chemical exposure on uncharacteristic changes in concentration-dependent gene expression profiles. The results from these determinations of apparent cytotoxicity were annotated (yes/no) alongside the corresponding qNPA data for reference.At the conclusion of each treatment period, hepatocyte cultures (96-well) were washed with 1 volume of HBSS, lysed by addition of 25 ul ArrayPlate lysis buffer (HTG, Tucson, AZ), and 70 ul/well of Denaturation Oil, denatured by incubation at 95C for 10 min, and frozen at approximately -70C until analysis by nuclease protection assay (qNPA) (Roberts et al., 2007). For qNPA analysis, cell lysates were thawed at 50C for approximately 30 min, qNPA probes were added, and samples were incubated at 95C for 10 min to begin the detection process by denaturing the target RNA, dissociating the duplexes and secondary structure hybridization. At the conclusion of the hybridization period, S1 nuclease reagent was added to each sample to digest all nonprotected nucleotides at 50C for 60-90 min. […]
On to `CC1(c2ccc(Oc3ccccc3)cc2)OC(=O)N(Nc2ccccc2)C1=O` (centres undefined), for which the molecule was classed as inactive.
Still for that read-out and setting: next, `Cc1cc(C)nc(NC(=O)NS(=O)(=O)c2ccccc2C(=O)OC2COC2)n1`: “inactive”.
On the same count and under the same terms, the result for `O=C(NC(=O)c1c(F)cccc1F)Nc1ccc(OC(F)(F)C(F)OC(F)(F)F)c(Cl)c1` (centres undefined) reads “inactive”; that for `CC(C)(C)C(O)C(Oc1ccc(Cl)cc1)n1cncn1` (centres undefined), “inactive”; that for `CNC(=O)/C=C(\C)OP(=O)(OC)OC`, “inactive”.
For `CC1(C)C(C=C(Cl)Cl)C1C(=O)OC(C#N)c1ccc(F)c(Oc2ccccc2)c1` (centres undefined), the call was inactive.
On to `Oc1cc(Cl)ccc1Oc1ccc(Cl)cc1Cl`, for which the AC50 is 0.0058 µM (active).
Consider `O=C(O)C(F)(F)C(F)(F)C(F)(F)C(F)(F)C(F)(F)C(F)(F)C(F)(F)F`, for which the AC50 is 35.5 µM (active).
Take `Oc1ccc(Cl)cc1Cc1ccccc1`: the result was inactive.
`CNC(=O)CSP(=S)(OC)OC`: the molecule was called inactive.
Same read-out and setting: the result for `Clc1ccccc1-c1nnc(-c2ccccc2Cl)nn1` reads “inactive”; that for `O=C(O)CCCOc1ccc(Cl)cc1Cl`, “inactive”.
Same read-out and setting: the result for `O=S(=O)(O)C(F)(F)C(F)(F)C(F)(F)C(F)(F)C(F)(F)C(F)(F)C(F)(F)C(F)(F)F` reads “inactive”; that for `O=C(O)COc1ccc(Cl)cc1Cl`, “inactive”.

Source of the values: PubChem BioAssay (EPA / NIEHS).
